Results published in the supplement of paper PMC12669032.
Values without a mark were called inactive.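 The calls were made as follows: active = AUC reduced over 20% with Padj below 0.05 in at least 2 of 3 replicates; inactive = otherwise.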

Columns and labels:
Experiment in all cases: growth AUC relative to DMSO control (median of replicates) (fraction); higher = more growth (less inhibition), active = hit call of the paper
Details in all cases: 20 µM; 24 h
[1] = test system: Akkermansia muciniphila
Outline: (§1)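 OD600 was recorded every hour for 24 h in anaerobic monocultures of gut bacteria kept at 37 °C in mGAM, seeded at OD600 0.05 and given 20 µM compound in 1% DMSO. The area under each growth curve was scaled to the plate median of solvent-only wells, or to row and column medians for the industrial chemical plate. Before this step, the minimum OD was set to 0. Reported values are medians of three biological replicates run on separate days.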

[2] = test system: Bacteroides caccae
Outline: as §1

[3] = test system: Bacteroides clarus
Outline: as §1

[4] = test system: Bacteroides dorei
Outline: as §1

[5] = test system: Bacteroides stercoris
Outline: as §1

[6] = test system: Bacteroides thetaiotaomicron
Outline: as §1

[7] = test system: Bacteroides uniformis
Outline: as §1

[8] = test system: Bifidobacterium longum subsp. longum
Outline: as §1

[9] = test system: Clostridium difficile
Outline: as §1

[10] = test system: Collinsella aerofaciens
Outline: as §1

| Structure (SMILES) | growth AUC [1] | growth AUC [2] | growth AUC [3] | growth AUC [4] | growth AUC [5] | growth AUC [6] | growth AUC [7] | growth AUC [8] | growth AUC [9] | growth AUC [10] |
| --- | --- | --- | --- | --- | --- | --- | --- | --- | --- | --- |
| O=C1C(Cl)=C(Cl)C(=O)C(Cl)=C1Cl | 1.08 | 1.09 | 1.01 | 0.978 | 0.877 | 0.986 | 0.976 | 0.969 | 1.03 | 0.992 |
| N#Cc1c[nH]cc1-c1cccc2c1OC(F)(F)O2 | 0.837 | 0.959 | 0.918 | 0.953 | 0.85 | 0.953 | 0.999 | 0.91 | 0.978 | 0.992 |
| O=C(O)c1c(Cl)ccc2cc(Cl)cnc12 | 0.898 | 1 | 0.983 | 0.992 | 0.987 | 1.02 | 1 | 0.961 | 0.959 | 0.947 |
| C=CCC1=C(C)C(OC(=O)C2C(C=C(C)C)C2(C)C)CC1=O (stereo not given) | 1.05 | 0.994 | 1 | 0.97 | 0.832 | 0.968 | 0.98 | 0.963 | 1 | 0.957 |
| COP1(=S)OCc2ccccc2O1 (stereo not given) | 1.01 | 0.973 | 0.979 | 0.999 | 1.02 | 0.993 | 0.986 | 0.972 | 0.97 | 1.04 |
| COP(=O)(OC)O/C(=C/Br)c1ccc(Cl)cc1Cl | 1.06 | 1 | 0.978 | 0.979 | 1.02 | 0.96 | 0.961 | 1.03 | 0.983 | 1 |
| CCOP(=S)(OCC)SCCS(=O)(=O)CC | 1.05 | 1.02 | 1 | 0.977 | 1.03 | 0.99 | 0.986 | 1.01 | 1 | 0.995 |
| Cc1cc(C)nc(Nc2ccccc2)n1 | 0.869 | 0.98 | 0.957 | 1 | 0.987 | 0.957 | 0.97 | 1 | 0.983 | 0.999 |
| O=C(O)c1cc(Oc2ccc(C(F)(F)F)cc2Cl)ccc1[N+](=O)[O-] | 1.01 | 1.04 | 0.925 | 0.916 | 0.84 | 1.02 | 0.985 | 1.06 | 0.966 | 0.956 |
| CCS(=O)c1c(C#N)nn(-c2c(Cl)cc(C(F)(F)F)cc2Cl)c1N (stereo not given) | 0.952 | 1.04 | 0.996 | 1.01 | 1.04 | 0.961 | 0.959 | 1.01 | 1.02 | 1.01 |
| CCCN(CCC)N=O | 1.07 | 1.01 | 1.02 | 1 | 1 | 0.999 | 1.03 | 0.902 | 1.01 | 0.977 |
| CCc1cccc(C)c1N(C(=O)CCl)[C@@H](C)COC | 1.13 | 0.95 | 0.99 | 0.98 | 1.2 | 0.975 | 1 | 1.03 | 0.961 | 0.963 |
| CN(C)C1CSSSC1.O=C(O)C(=O)O | 0.941 | 0.98 | 0.974 | 1.17 | 0.905 | 1.07 | 1.23 | 0.964 | 1.05 | 1.03 |
| O=C1C=CC(=O)C=C1 | 0.97 | 0.991 | 0.992 | 1.01 | 1.02 | 1.01 | 1 | 1.01 | 0.997 | 0.992 |
| CCc1nn(C)c(C(=O)NCc2ccc(C(C)(C)C)cc2)c1Cl | 1.02 | 0.94 | 0.929 | 0.921 | 0.725 (active) | 0.694 (active) | 0.982 | 0.95 | 0.972 | 0.887 |
| Clc1cc(Cl)c(Cl)cc1Cl | 1.01 | 0.997 | 0.987 | 0.981 | 1.14 | 0.982 | 1.01 | 1.07 | 0.98 | 1.01 |
| CC(COc1ccc(Oc2ccccc2)cc1)Oc1ccccn1 (stereo not given) | 0.989 | 0.949 | 0.98 | 1.01 | 0.78 | 0.993 | 0.994 | 1.04 | 0.99 | 0.994 |
| CC(C)=CC1C(C(=O)OC(C#N)c2cccc(Oc3ccccc3)c2)C1(C)C (mixture of isomers) | 0.826 | 0.964 | 0.994 | 0.989 | 1.11 | 1.01 | 1.06 | 0.914 | 1 | 0.935 |
| CCCSP(=O)(OCC)SCCC | 1.14 | 0.994 | 1.02 | 0.962 | 1.02 | 0.998 | 0.98 | 1.02 | 0.997 | 0.99 |
| Clc1cccc(C(Cl)(Cl)Cl)n1 | 1.16 | 1.01 | 1.01 | 0.948 | 1.03 | 1.02 | 0.961 | 1.06 | 1.01 | 0.974 |
| O=C(Nc1ccccc1-c1ccc(Cl)cc1)c1cccnc1Cl | 0.987 | 0.998 | 0.986 | 0.998 | 1.01 | 0.958 | 0.966 | 1.03 | 0.998 | 0.999 |
| CCOP(=S)(OCC)SCSCC | 1.1 | 0.955 | 0.991 | 0.969 | 0.942 | 0.997 | 0.986 | 1.01 | 1.01 | 1.01 |
| CNC(=O)Oc1cccc2c1OC(C)(C)C2=O | 1.05 | 1.03 | 1.03 | 1.02 | 1.04 | 1.02 | 1.05 | 1.02 | 1.01 | 1.01 |
| CNC(=O)Oc1cccc2c1OC(C)(C)O2 | 0.915 | 1.07 | 1.01 | 0.982 | 1.02 | 1.04 | 0.997 | 1.06 | 1.06 | 1 |
| O=C(NC(=O)c1c(F)cccc1F)Nc1ccc(Oc2ccc(C(F)(F)F)cc2Cl)cc1F | 1.02 | 1.02 | 0.984 | 1.02 | 1.02 | 1 | 0.996 | 1.05 | 1.02 | 1.08 |
| CN(C)C(CSS(=O)(=O)[O-])CSS(=O)(=O)[O-].[Na+].[Na+] | 0.921 | 0.916 | 1 | 1.09 | 1.04 | 0.983 | 1.14 | 1.25 | 0.955 | 0.969 |
| CC(C)(C)C(O)C(Cc1ccc(Cl)cc1Cl)n1cncn1 (mixture of isomers) | 1.11 | 0.923 | 0.969 | 0.889 | 0.868 | 0.921 | 0.932 | 1.04 | 1.01 | 0.936 |
| CCCCCCCCCCCCC1=C(OC(C)=O)C(=O)c2ccccc2C1=O | 1.04 | 0.926 | 0.934 | 0.969 | 0.988 | 0.996 | 0.987 | 0.827 | 0.926 | 0.0278 (active) |
| CCCCc1c(C)nc(N(C)C)[nH]c1=O | 0.964 | 1.01 | 0.966 | 0.984 | 1.03 | 0.989 | 0.982 | 0.998 | 0.997 | 1.05 |
